According to PubChem BioAssay:

system: Fibrinogen (Alexa647-labelled); assay: Alexa647-fibrinogen binding to printed small molecules – biochemical, small-molecule microarray, 635/667 nm fluorescence, artefact control for SMM control-protein annotation, profiling panel (AID 1131); settings: fibrinogen-A647 binding fluorescence, higher = more signal;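 also: z-score merges 667 nm fluorescence with per-spot signal-to-noise over triplicate slides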

Row | Structure (SMILES) | composite z-score
1 | C=CCc1cccc([C@@H]2[C@@H](C)CC[C@H]3C(=O)N4[C@H](c5cccc(CC=C)c5)[C@@H](C)CC[C@H]4C(=O)N23)c1 | 0.991
2 | CCCCCCc1nc(C2CC2)c(C)c2c1[Si](C(C)C)(C(C)C)OC2 | -0.687
3 | CC(C)(C)OC(=O)CC[C@]1(C(=O)NCCN2CCOCC2)N=C(c2ccc(OCCCO)cc2)O[C@H]1c1ccccc1CN=[N+]=[N-] | 0.75
4 | CCOC(=O)C[C@H]1[C@H](OC(=O)c2ccccc2-c2ccccc2)[C@@H](NC(=O)c2ccc(-c3ccccc3)cc2)c2cc(OCCCO)ccc2N1C(=O)Cc1ccc(OC)cc1 | 0.411
5 | C=CCN1C(=O)[C@@]2(Cc3ccccc3)N=C(c3ccc(OCCCO)cc3)O[C@H]2c2ccccc21 | 0.578
6 | C=CCC(OC(C)=O)[C@@H]1[C@@H](N(Cc2cc3ccccc3o2)C(=O)c2ccc(C)cc2)c2cc(OCCCO)ccc2N1C(=O)c1ccc2ccccc2n1 (stereo partly specified) | -0.589
7 | C=C(C(=O)CC[C@H](OC(=O)c1ccccc1-c1ccccc1C(=O)O)c1ccc(CO)o1)C(C)C | 0.531
8 | O=C(CS)NCCCCCNC(=O)[C@H]1C[C@H]2C(=O)N3CCC[C@H]3C(=O)N2[C@H]1c1ccc(O)cc1 | -0.743
9 | N#Cc1ccc(NN2C(C(O)CCc3ccccc3)C=CC3C(=O)N(c4ccccc4)C(=O)C32)cc1 (stereo unspecified) | 0.846
10 | O=[N+]([O-])c1ccc(C[n+]2ccc3ccc(O)cc3c2)o1 | 0.596
11 | Cc1ccc(S[C@]2(C(=O)NC(C)C)CC(=O)N(Cc3cc(C(F)(F)F)cc(C(F)(F)F)c3)[C@@H]2c2ccc(CO)cc2I)cc1 | -0.306
12 | COC(=O)[C@@]1(Cc2ccccc2N=[N+]=[N-])N=C(c2ccc(OCCCO)cc2)O[C@H]1c1ccccc1CN=[N+]=[N-] | 0.168
13 | O=C(NCc1ccccc1)c1ccc(Br)cc1[N+](=O)[O-] | -0.0828
14 | C=C(COC)/C(=C/C[C@H](OC(C)=O)c1ccc(OCCO)cc1)c1cnc2ccccc2c1 | 0.333
15 | COc1cc2c(cc1OC)CN(C(=O)[C@H]1[C@@H]3C(=O)O[C@@H](c4ccccc4)[C@@H](c4ccccc4)N3[C@@H](c3ccccc3OCCO)[C@]13C(=O)Nc1ccc(C#CC4(O)CCCCCC4)cc13)CC2 | 0.922
16 | COCCOC(=O)N1C(=O)[C@@]2(c3cc(C#CCCO)ccc31)[C@H](c1ccc(O)cc1)N1[C@H](c3ccccc3)[C@H](c3ccccc3)OC(=O)[C@H]1[C@@H]2C(=O)Nc1nc2ccccc2s1 | 0.992
17 | CC[C@H]1C2=C3C(CC[C@H]4C(OC)OC[C@](C)([C@@H]34)N(C(=O)OC(C)(C)C)C2)C(CO)C1CO (stereo partly specified) | 0.43
18 | CN(C)C(=O)[C@@]1(Cc2ccccc2N=[N+]=[N-])N=C(c2ccc(OCCCO)cc2)O[C@H]1c1ccccc1CN=[N+]=[N-] | 0.831

Row | Structure (SMILES) | composite z-score
19 | CC(C)[C@H]1NC(=O)[C@@]23C(=O)N[C@@H](Cc4ccccc4)C2[C@H](C)[C@@]2(C)O[C@H]2C3/C=C/C/C=C\CNC(=O)[C@H](C)NC1=O (stereo partly specified) | -0.908
20 | O=C1c2ccccc2[C@](Cc2ccccc2I)(C(=O)NCc2ccccc2)[C@H](c2ccc(CO)cc2)N1Cc1ccccc1C(F)(F)F | -0.373
21 | O=C1c2ccccc2[C@](Cc2ccccc2I)(C(=O)NCC(F)(F)F)[C@H](c2ccc(CO)cc2)N1Cc1ccccc1C(F)(F)F | 0.351
22 | CCC1=C2CN(Cc3ccccc3Br)[C@@H]([C@@H](O)Cc3ccccc3)C2C=CCC1 (stereo partly specified) | 0.455
23 | C=CCc1cccc([C@H]2N[C@H](C(=O)O)CC[C@@H]2C)c1 | 0.172
24 | COC(=O)C1=CC(c2ccc(CO)cc2)=CC(c2cccs2)N(Cc2cccc(OC(F)(F)F)c2)C=C1C(=O)OC (stereo unspecified) | 0.97
25 | C=C(CCCC)C(=O)CC[C@@H](OC(=O)c1cccnc1)c1cccc(OCCO)c1 | 0.314
26 | CO[C@H]1COC(=O)[C@H](Cc2ccccc2)NC(=O)CC=C[C@@H](C)[C@H](OC)COC(=O)CC=C[C@@H]1C | 0.256
27 | COCCOC(=O)N1C(=O)[C@@]2(c3cc(C#CCC(C(=O)OC)C(=O)OC)ccc31)[C@H](C(=O)N1CCN(c3ncccn3)CC1)[C@H]1C(=O)O[C@H](c3ccccc3)[C@H](c3ccccc3)N1[C@@H]2c1ccc(O)cc1 | 0.65
28 | CCCC=C(CCC)[C@@H](NS(=O)(=O)c1cccc(C(F)(F)F)c1)c1ccc(C(=O)OC)cc1 | 0.436
29 | NC(=O)[C@H]1[C@@H]2C(=O)O[C@@H](c3ccccc3)[C@@H](c3ccccc3)N2[C@@H](c2ccc(O)cc2)[C@]12C(=O)Nc1ccc(C#CCCO)cc12 | -1.74
30 | O=C(O)[C@@H]1Cc2c([nH]c3ccccc23)[C@@H](c2ccccc2)N1 | 0.651
31 | COc1cc2c(cc1OC)CN(C(=O)[C@@H]1[C@H]3C(=O)O[C@H](c4ccccc4)[C@H](c4ccccc4)N3[C@H](c3ccccc3OCCO)[C@@]13C(=O)Nc1ccccc13)CC2 | 0.833
32 | CCCC=C(CCC)[C@@H](NS(=O)(=O)c1ccc(-c2ccccc2)cc1)c1ccc(C(=O)OC)cc1 | -0.285
33 | O=C/C=C/c1ccccc1Cl | 0.0503
34 | [N-]=[N+]=NCc1ccccc1[C@H]1OC(c2ccc(OCCCO)cc2)=N[C@@]1(Cc1ccccc1N=[N+]=[N-])C(=O)NCc1ccccc1 | 0.82
35 | O=C1c2ccccc2[C@](Cc2ccccc2I)(C(=O)O)[C@H](c2ccc(CO)cc2)N1C1CCCCC1 | 0.801
36 | C=CCC(OC(C)=O)[C@@H]1[C@@H](N(Cc2cc3ccccc3o2)C(=O)Cc2ccc(F)cc2)c2cc(OCCCO)ccc2N1C(=O)c1ccc(-c2ccccc2)cc1 (stereo partly specified) | -1.2
